From PubChem BioAssay AID1578 (Sanford-Burnham Center for Chemical Genomics, 2009)
The whole screen tested about 290,000 compounds, of which about 3,000 (1%) were called active. No stated cut-off is given here; in the data, active means inhibition mostly above about 36% (no sharp cut-off); inactive means mostly below about 34%. Shown is part of a subset that was picked to be rich in actives.

Assay: NOD1 signaling inhibitors, primary screen, cell-based, luminescence, uHTS (AID 1578);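 further: HEK-293T reporter cells stimulated with the NOD1 agonist gamma-tri-DAP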
Conditions: NOD1-driven NF-kB luciferase reporter cells, at 4 µM, active compounds read high

inhibition, active:
COc1ccc(C(=O)NNC(=O)Nc2ccc(Cl)cc2)cc1 91.6%
O=C(N/N=C/c1ccc(-c2cccc(C(F)(F)F)c2)o1)c1ccccc1O 86.8%
COC(=O)C1CC23C=CCN4CCC5(c6ccccc6NC15C2C)C43 (stereo unspecified) 46.8%
CNC(=S)N/N=C1\C(=O)c2cccc3cccc1c23 98.1%
c1ccc2c(c1)oc1c(NCc3ccc4c(c3)OCO4)ncnc12 66.2%
CC1(c2cccc([N+](=O)[O-])c2)CC(C)(C)N(C(=O)c2ccccc2)c2ccccc21 (stereo unspecified) 82.6%
C/C(=N\NC(=O)c1ccccc1NC(=O)c1ccc(Cl)cc1)c1ccncc1 60.4%
Cc1cc(CNC(=O)c2cccc([N+](=O)[O-])c2)c2ccccc2n1 47.9%

inhibition, inactive:
Oc1c(N=Nc2ccc(F)cc2)ccc2ccccc12 -69.9%
CC(=O)Nc1ccc(C(=O)N/C(=C/c2ccccc2)C(=O)Nc2cccc(C(=O)O)c2)cc1 -27.4%
O=C(NNC(=S)Nc1ccccc1C(F)(F)F)C1CC1 -0.9%
CCc1c(C)c(C#N)c2nc3ccccc3n2c1Cl 62.6%
COc1ccc2[nH]c(=O)c(CNc3ccccc3C)cc2c1 -10.6%
COc1ccc(COc2cc(-c3cccc(OC)c3)nc3ccc(NC(=O)c4ccccc4)cc23)cc1 48.6%
CC1=CN2C(=N)/C(=C/c3ccco3)C(=O)N=C2S1 -63.4%
c1ccc(COn2nnc3ccccc32)c(COn2nnc3ccccc32)c1 -7.5%
O=c1oc2ccccc2cc1-c1cn2cccnc2n1 -55.7%
Cn1nnc(NC(=O)c2ccc([N+](=O)[O-])cc2Cl)n1 11.3%
CCn1c(=N)n(CC(O)c2ccco2)c2ccccc21 (stereo unspecified) 11%
O=C(NCC(=O)N(c1ccc(Cl)cc1)C(C(=O)NC1CCCC1)c1cccnc1)c1ccco1 (stereo unspecified) 6%
COc1ccc(NC(=O)C2=C(C)NC(=S)NC2c2ccc(O)c(OC)c2)cc1 (stereo unspecified) -36.2%
CCOC(=O)CNC(=O)CSc1nnc(NC(=O)c2ccccc2Cl)s1 -7.6%
O=C(c1ccncc1)N1CCc2ccccc2C1 -32.9%
Cc1ccc2cc(C#N)c(NCCNC(=S)NCCCN(C)C)nc2c1C -23.4%
CC(C)n1c(CN(C)c2ccccc2)nc2ccccc21 -18.1%
CCOC(=O)c1c(C)oc2c1C(=O)c1ccccc1C2=O -38.5%
CCOc1ccc2nc(SCC(=O)NC(=O)C(C)C)sc2c1 -13.9%
CCSc1n[nH]c2nc3c(c(=O)n12)C1(CCCCC1)Cc1ccccc1-3 -13.1%
O=C(NC(CO)c1ccccc1)c1ccco1 (stereo unspecified) 3%
O=C(c1ccc(Cl)c(S(=O)(=O)N2CCCCCC2)c1)N1CCCC1 0.4%
CN1CCN(C(=S)Nc2ccc(Oc3ccccc3)cc2)CC1 6.6%
Cc1ccsc1/C=C/c1n[nH]c(=O)c(C#N)c1C 9.3%
O=C(c1ccc(N2CCN(S(=O)(=O)c3ccccc3)CC2)c([N+](=O)[O-])c1)N1CCOCC1 -3.7%
Cc1ccc(-c2ccc(/C=C(\C#N)C(N)=S)n2C)cc1 -19.8%
Cc1ccc(C2=NN(C3=NN=C(N)Cc4ncnn43)C(O)(C(F)(F)F)C2)cc1 (stereo unspecified) -15.4%
Cc1nn(CCc2nn[nH]n2)c2nc(C(F)(F)F)cc(C(F)(F)F)c12 -7.9%
C=CCOc1ccccc1CNc1cccc(F)c1 2.1%
COC(=O)c1sccc1NC(=O)CSc1ccccc1NS(=O)(=O)c1ccccc1Cl 5.3%
Cc1ccc(S(=O)(=O)Nc2ccc3nc(C)sc3c2)cc1 32.2%
Cc1cc(C)nc(NC(=O)c2ccc(C)o2)n1 -48.4%
Cc1ccc(S(=O)(=O)N(CC(=O)Nc2cccnc2)c2cccc([N+](=O)[O-])c2)cc1 -14.2%
Cc1noc(C)c1C(=O)OCC(=O)c1c[nH]c2ccccc12 -6.2%
N#Cc1c(C(F)(F)F)cc(-c2ccc(F)cc2)[nH]c1=O -17.2%
Cc1ccsc1C=Nc1ccc(O)cc1 27.4%
CC(C)c1[nH]c(=O)c(C#N)c2c1COC(C)(C)C2 -18.6%
Cc1nc2cc(NS(=O)(=O)c3c(C)c(C)cc(C)c3C)ccc2s1 22.1%
Cc1cc(-c2ccc(C)c(S(=O)(=O)NCCCN3CCN(c4ccccc4)CC3)c2)on1 17.3%
CCOc1cccc(=O)c2c(C)n(-c3ccc(C(=O)O)cc3)c(C)c12 -22.7%
O=C(NNC(=S)Nc1ccc(Cl)c(Cl)c1)c1cccc([N+](=O)[O-])c1 -11.1%
CCN(CC)S(=O)(=O)c1cccc(C(=O)N[C@H](C(=O)OCC(=O)Nc2ccccc2)C(C)C)c1 -24.7%
COc1ccc(/C=N/NC(=O)CSCc2ccc([N+](=O)[O-])cc2)cc1OC -10.4%
